From PubChem BioAssay
This excerpt belongs to a sample that is enriched for hits.
Tgondii IFNg – T. gondii growth inhibition under IFN-gamma; Toxoplasma gondii growth in IFN-gamma-treated host cells; stronger effect = lower value; activity change, negative = inhibition, % (concentration not given with the values); 3.8% of 69,000 active; in the data active = activity change below about -70%, passing the limit was not always enough;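 note: host cells are HeLa cells infected with Toxoplasma gondii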
The depositor's hits bear a star; ! = not confirmed by another sample.

SMILES | Tgondii IFNg
CCc1ccc(Nc2nc(C(=O)NCc3ccc(OC)c(OC)c3)nc3ccccc23)cc1 | -79*
Oc1ccc(CN2CCOc3c(O)cc(-c4cccc(Cl)c4)cc3C2)cc1 | 3
CCN1c2ccccc2[C@H]2CN(S(=O)(=O)C3CC3)CC[C@@H]21 | 3
Cc1cccc(N2C(=O)c3cccc4c(N5CCNCC5)ccc(c34)C2=O)c1 | 0
CCc1ncnc2c1CCN(C(=O)CCc1ccccc1)CC2 | -26
COc1ccccc1CC(=O)Nc1ccc(-c2nc(Cn3cc(C)cn3)c(C)o2)cc1 | -95*
C=CC(=O)Nc1cc(Nc2nccc(-c3cn(C)c4ccccc34)n2)c(OC)cc1N(C)CCN(C)C | -74*
CCc1nc([C@H]2CN(C)C[C@@H]2C(=O)NCc2cnc(C)cn2)c(C)[nH]1 | 2
COC(=O)c1c(NCCc2c[nH]c3ccccc23)c2cc(F)ccc2[nH]c1=O | -99*
O=S(=O)(c1ccccc1)N1CCN(c2ncnc3c2CCNC3)CC1 | -14
Cc1ccc(CN2CC[C@@H](N3CCOCC3)[C@H]2Cc2cnn(C)c2)o1 | 11
CC1CCN(Cc2ccnc(-c3cccnc3)n2)CC1 | 13
Cc1cc(C(=O)Nc2ccc3c(c2)C(=O)N(C)[C@H]2CC[C@H](CC(=O)NCc4ccc(-c5ccccc5)cc4)O[C@H]2CO3)no1 | -62
O=C(c1cc2cccnc2n(Cc2ccc(Cl)cc2)c1=O)N1CCN(c2ccccc2)CC1 | -4
O=C(O)c1cccnc1Nc1cccc(C(F)(F)F)c1 | -4
COc1cc(NC(=O)c2nc(Nc3ccc(Cl)cc3)c3ccccc3n2)cc(OC)c1OC | -52
O=C(Nc1cccc(-c2nc3ccccc3o2)c1)c1ccccc1 | -12
Cc1cc2nc(CN(C)Cc3ccc(CO)o3)[nH]c2cc1C | 28
Cc1cccc(C(=O)NCCc2csc(-c3cccc(F)c3)n2)c1 | -75*
Cc1ccc(CNC(=O)c2ccc(-c3nc(CN4CCc5ccccc54)c(C)o3)cc2)cc1 | 72
O=C(NCCc1c[nH]c2ccccc12)c1cc2occc2c(Nc2ccc(F)cc2)n1 | -85*
c1csc(-c2cncc(-c3nnc(-c4cccc5ccccc45)o3)c2)c1 | -102*
C[C@]12CC[C@@H]3c4ccc(O)cc4CC[C@H]3[C@@H]1CCC2=O | -77*!
O=C(c1ccco1)N1CCOC2CCC1C2Oc1ncccc1F (centres undefined) | -33
O=C(O)CC1(CC(=O)Nc2ccc(OC(F)(F)F)cc2)CCCC1 | 36
SMILES | Tgondii IFNg
CCCc1cc(C(=O)Nc2cnn(Cc3ccc(F)cc3)c2)n[nH]1 | -90*
Cc1oc(-c2ccc(C(=O)NCCN3CCCC3)cc2)nc1CN1CCN(c2ccccc2)CC1 | -76*
CCCCc1nnc(NC(=O)C2CC(=O)N(CCc3c[nH]c4ccc(OC)cc34)C2)s1 (centres undefined) | 68
Cc1oc(-c2ccc(NC(=O)c3ccccc3F)cc2)nc1Cn1cccn1 | -59
CC(C)CN1CC(C(=O)N2CCC(Nc3ncccn3)CC2)CC1=O (centres undefined) | -1
CCCC#Cc1ccc2c(c1)O[C@@H](CN(C)Cc1ccccn1)[C@H](C)CN([C@@H](C)CO)S2(=O)=O | -29
Cn1nc(CC2CCN(CC3CCOC3)CC2)n(-c2ccccc2)c1=O (centres undefined) | -7
CCN1c2cc(C)ccc2-n2cccc2C12CCN(C(=O)Nc1ccc(C)cc1Cl)CC2 | 107
CC1(C)NC(=O)N(CCCC(=O)O)C1=O | 34
Cc1c(C(=O)NCCCN2CCOCC2)cc(C(C)(C)C)n1-c1ccccc1 | -18
CCOC(=O)CSc1nc(Nc2ccc(F)c(F)c2)c2ccccc2n1 | 5
CC(=O)N1CC[C@@]2(C(=O)Nc3ccccc3)CCN(S(=O)(=O)c3ccccc3)CC[C@H]12 | 9
CC(C)N1Cc2cncn2CC(COc2ccc(C#N)cn2)C1 (centres undefined) | 106
O=C(NCCCOc1ccccc1)c1c(O)cccc1O | 12
COc1ccc(CNC(=O)CSc2nnc(NC(=O)C3CCC3)s2)cc1 | -1
O=C(Cn1ncc2c(N3CCOCC3)ncnc21)NCc1ccc(C(F)(F)F)cc1 | -35
COc1ccc(-c2cc(=O)c3c(O)cc(O)cc3o2)cc1O | 86
CCc1c(C)sc2c1CCN(Cc1nc(-c3ccc(OC)cc3)oc1C)C2c1ccccc1 (centres undefined) | 9
CN(Cc1cc(-c2ccccc2)no1)Cc1ccc(-c2ccn[nH]2)o1 | -4
COc1ccc2c(c1)NC1(CCN(C(=O)COc3ccc(F)cc3)CC1)c1cccn1-2 | 59
COC(=O)c1c(NCCc2ccc(Cl)cc2)c2cc(F)ccc2[nH]c1=O | -94*
O=c1[nH]c(=O)n([C@H]2C[C@H](O)[C@@H](CO)O2)cc1Br | -45
Cc1cccc(Cn2nc(C(C)(C)C)cc2C(=O)O)c1 | -9
CCc1ccccc1-c1cccc(-n2cnnc2)c1 | -30
CCCCCCC1=NN(C(=O)c2ccc(C)cc2)C(O)(C(F)(F)F)C1 (centres undefined) | -34
SMILES | Tgondii IFNg
c1cnn(Cc2ccc(CN3CCC4(CCOCC4)CC3)cc2)c1 | -7
Cc1ccccc1C(=O)NN1C(=O)c2ccccc2C1=O | -31
CCN(C)C1COC2(CCN(S(=O)(=O)c3ccc(C#N)cc3)CC2)C1 (centres undefined) | -18
CO[C@@H]1CN(C)C(=O)c2cc(NC(=O)c3cnccn3)ccc2OC[C@H](C)NC[C@H]1C | 10
CC1(C)CC(=O)c2cc(-c3ccccc3)n(CC(=O)O)c2C1 | 18
N[C@@H](C(=O)O)C1=CCC=CC1 | 13
CC1(C)Oc2ccc3ccc(=O)oc3c2C(N2CCCCC2)C1O (centres undefined) | -8
COc1ccc(-c2nc(NCc3ccc(C)o3)c3ccccc3n2)cc1 | -43
CN1CCOCC2(CCCN(C(=O)Cc3cccs3)C2)C1 (centres undefined) | -3
COc1ccc(-c2nc(N3CCc4ccccc4C3)c3ccccc3n2)cc1 | 63
CCOC(=O)CC(=O)c1cc(C(C)=O)c(Nc2ccccc2)s1 | -22
CN1CC2(CCCCN2C(=O)c2ccn(C)n2)CC1=O (centres undefined) | -3
CCc1c(C)[nH]n2c(=O)cc(Cc3ccc(F)cc3)nc12 | -103*
Cc1ccc(S(=O)(=O)N2[C@@H]3CNC[C@H]2C3c2ccc(/C=C/c3ccccc3)cc2)cc1 (some centres undefined) | -44
O=C(COc1ccc2c(c1)OCO2)NCc1cccnc1 | 4
CC(=O)N1CC(c2nc(C)cc(N3CCC[C@@H]3CO)n2)C1 | 6
CO[C@@H]1CN(C)C(=O)c2cc(NC(=O)C3CCCCC3)ccc2OC[C@@H](C)N(Cc2cccnc2)C[C@H]1C | 1
Cc1ccc(C)c(S(=O)(=O)Nc2ccc3c(c2)CCC(=O)N3CC(C)C)c1 | -52
COCCN(Cc1ccc2c(c1)CCCN2C)S(=O)(=O)c1ccc2[nH]c(=O)ccc2c1 | 8
CCOc1ccc(-c2nc3c(s2)CN(S(=O)(=O)c2cc(C)cc(C)c2)CC3)cc1 | -95*
CCc1ccc2nc(N3CC(O)C3)cc(C)c2c1 | -22
COc1ccc2c(c1)NC1(CCN(C(=O)Nc3ccccc3F)CC1)c1cccn1-2 | 120
Cc1ccc(NC(=O)C(=O)NCCc2sc(-c3ccccc3)nc2C)cc1 | -3
CCC(=O)N1CCC2(CC1)CC(CC(=O)Nc1cccnc1)c1ccccc1O2 (centres undefined) | -3
COCCCNC(=O)C1=C(C)C(=O)OC12CCN(S(C)(=O)=O)CC2 | 14
